Reference: PubChem BioAssay
Results filed as inconclusive are left out. The source made the active and inactive calls.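 The calls were made as follows, unless noted: active = percent response above 42, roughly 3 SD of non-fluorescent test compounds; inactive = the rest.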 Peptide text beside a SMILES is read from it.

Legend:
[1] = rapamycin-like changes in RPL19A-GFP expression – cell-based, S. cerevisiae, multiplex flow cytometry, primary screen (AID 1862; in the data active = percent of DMSO control GFP below about 86%;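 also: lower values mimic rapamycin by blocking the RPL19A rise seen in DMSO cells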); conditions: S. cerevisiae RPL19A-GFP strain, flow cytometry fluorescence, 3 h; at 10 µM; stronger effect = lower value
[2] = TOR pathway GLN3 branch reporter MEP2-GFP changes – S. cerevisiae, multiplex flow cytometry, primary screen (AID 1867;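 active = GFP response, as percent of the DMSO control, above the screen-wide mean plus 3 SD, about 139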;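 also: median GFP channel fluorescence of barcode-gated MEP2-GFP cells measured by flow cytometry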); conditions: S. cerevisiae MEP2-GFP strain, 3 h, at 10 µM, stronger effect = higher value, 100% means same as DMSO wells
[3] = TOR pathway RTG branch CIT2 reporter changes – S. cerevisiae, GFP fusion, multiplex flow cytometry, primary screen (AID 1870;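 active = percent response above a set limit, the screen-wide mean plus 3 SD, cut at about 130% in these data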;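 also: barcoded CIT2-GFP strain pooled with four other GFP strains with rapamycin as positive control; median GFP fluorescence per well over plate mean of DMSO wells so 100% = DMSO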); conditions: S. cerevisiae CIT2-GFP expression, 3 h, at 10 µM, stronger effect = higher value
[4] = TOR pathway LAP4-GFP level changes – S. cerevisiae, multiplex flow cytometry, primary screen (AID 1873;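 active = GFP signal, as percent of the solvent control, above the screen mean plus 3 SD, about 149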); conditions: S. cerevisiae LAP4-GFP expression, 3 h, at 10 µM, stronger effect = higher value
[5] = yeast AGP1-GFP level changes, GLN3 branch – cell-based, multiplex flow cytometry, S. cerevisiae, primary screen (AID 1887;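 active = GFP signal above the screen-wide mean plus 3 SD, that is over about 124.5% of the solvent control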;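 also: AGP1-GFP fusion strain of S. cerevisiae within a five-strain barcoded multiplex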); conditions: 3 h, at 10 µM, stronger effect = higher value
[6] = reduced mouse 2C T cell binding to pMHC/ICAM-1 vesicles – MLPCN validation set, flow cytometry, LFA-1/ICAM-1 modulator project, pilot screen (AID 2523;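 active = response below a set limit, under 55% cells CD8-positive and vesicle-bound, and CD8 cells' 90th-percentile brightness under 279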;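 as to vesicle binding response: mean PE anti-B7-1 fluorescence of CD8+ cells relative to row control; 100% = QL9-loaded vesicles with DMSO vehicle in the same plate row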); conditions: 2C mouse CD8+ T cells, at 7 µM, stronger effect = lower value; double positive events: measured here: CD8+/vesicle+ event percentage
[7] = molecular target: Integrin beta-1 (Homo sapiens) + Integrin alpha-4 (Homo sapiens) (UniProt P13612+P05556); assay: alpha4beta1 integrin LIBS antibody binding reduction – U937 cells, HUTS-21 mAb, flow cytometry, validation set, VLA-4 allosteric modulator project, pilot screen (AID 2674;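 active = inhibition above 50%, about 3 SD of the validation set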;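 also: antibody binding induced by the VLA-4 ligand LDV present at three times its Kd; 0% = LDV ligand with antibody and no compound and 100% = antibody without LDV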); conditions: HUTS-21 LIBS mAb binding, at 6.7 µM, stronger effect = higher value, binding induced by LDV ligand
[8] = calorie-restriction mimetic ROS inhibitors, yeast – validation compound set, pilot screen (AID 2706;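 active = superoxide response below 65% of plate, a cut near 3 SD across the whole screen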;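 also: yeast exposed to compound for one week at 30 degrees C before staining; 100% = mean of all compound wells on the same plate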); conditions: S. cerevisiae aging, superoxide DHE fluorescence; at 10 µM; stronger effect = lower value
[9] = molecular target: Beta-adrenergic receptor kinase 1 (Homo sapiens) (UniProt P25098); assay: GRK2 binders displacing RNA aptamer, biochemical, validation, human GRK2, bead flow cytometry (AID 488806;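 active = aptamer binding inhibition above 30%, about 3 SD of noise from non-fluorescent compounds; inactive = inhibition at or below 30%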); conditions: bead-bound GRK2, FAM-aptamer displacement, at 10 µM, stronger effect = higher value
[10] = molecular target: Beta-2 adrenergic receptor (Homo sapiens) (UniProt P07550); assay: agonist-induced loss of surface beta2AR – cell-based, FAP fluorogen, flow cytometry, validation set, pilot screen (AID 504459); conditions: Am2.2-beta2AR cells, at 10 µM, stronger effect = higher value;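 also: agonist-driven loss of surface beta2AR via internalization measured by FAP dye flow cytometry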
[11] = molecular target: AP-2 complex subunit beta (Homo sapiens) (UniProt P63010); assay: beta-arrestin/AP2 interaction blockers – biochemical, validation set, GST-AP2 beads, flow cytometry, pilot screen (AID 504541;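 active = inhibition above 54%, about 3 SD of non-fluorescent compounds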;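 also: AP2 carries R879A mutation and is captured from E. coli lysate; bead-bound FITC arrestin peptide fluorescence measuring arrestin peptide binding to AP2; 0% = DMSO wells and 100% = excess unlabeled arrestin peptide control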); conditions: FITC arrestin peptide, at 10 µM, stronger effect = higher value, AP2 beta2 appendage fragment, R879A mutant
[12] = cytosolic pH regulators acting via V-ATPase – S. cerevisiae, pHLuorin, HTS validation (AID 504600; in the data active = response above about 15%;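 also: plate controls were DMSO for no effect and reference compound for full effect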); conditions: V-ATPase proton transport, at 10 µM, stronger effect = higher value
[13] = tested on: anti-desmoglein-3 scFv antibody binding to human DSG3; assay: blockers of pathogenic pemphigus antibody–desmoglein-3 binding – biochemical, validation compound set, bead-based, flow cytometry, pilot screen (AID 588368;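 active = binding below the plate cutoff, the plate median minus 3 SD, with a reading above zero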;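 also: signal is the median channel fluorescence of bead-bound GFP antibody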); conditions: Protein G beads, DSG3-Fc, scFv-GFP binding, at 10 µM, stronger effect = lower value
[14] = Nile Red efflux blockade in pump-expressing yeast – validation compound set, multiplex, phenotypic, pilot screen (AID 588506;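 active = efflux inhibition above 0.42, the validation set average plus 4 SD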;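 also: Nile Red retained in cells so higher fluorescence means more efflux inhibition; 0 = negative control wells and 1 = enniatin B 25 µM full block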); conditions: S. cerevisiae pump-expressing triplex, Nile Red efflux flow cytometry; at 10 µM; stronger effect = higher value; the pumps come from Candida albicans
[15] = molecular target: ATP-binding cassette sub-family B member 6 (Homo sapiens) (UniProt Q9NP58); assay: blockers of ABCB6-driven porphyrin uptake – K562-ABCB6 cells, flow cytometry, validation set, pilot screen (AID 588550;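 active = inhibition above the screen-wide mean plus 3 SD, about 51%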;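 also: 0% = DMSO wells and 100% = benzethonium chloride 70 µM positive control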); conditions: K562-ABCB6 porphyrin accumulation, 1 h, at 10 µM, stronger effect = higher value
[16] = AML differentiation inducers, ER-HoxA9 marrow cells – cell-based, GFP/MAC1 double positive, flow cytometry, validation set, primary screen (AID 588685;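 active = differentiation response of at least 50%, scaled between solvent and reference control, from cells with both markers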;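 also: compound exposure lasts four days before antibody staining and flow analysis; 0% = DMSO wells and 100% = 5 µM fulvestrant positive control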); conditions: stronger effect = higher value, normalized: vehicle 0, fulvestrant 100

Chain of ATP-binding cassette sub-family B member 6 (Homo sapiens) (Q9NP58 whole entry, looked up): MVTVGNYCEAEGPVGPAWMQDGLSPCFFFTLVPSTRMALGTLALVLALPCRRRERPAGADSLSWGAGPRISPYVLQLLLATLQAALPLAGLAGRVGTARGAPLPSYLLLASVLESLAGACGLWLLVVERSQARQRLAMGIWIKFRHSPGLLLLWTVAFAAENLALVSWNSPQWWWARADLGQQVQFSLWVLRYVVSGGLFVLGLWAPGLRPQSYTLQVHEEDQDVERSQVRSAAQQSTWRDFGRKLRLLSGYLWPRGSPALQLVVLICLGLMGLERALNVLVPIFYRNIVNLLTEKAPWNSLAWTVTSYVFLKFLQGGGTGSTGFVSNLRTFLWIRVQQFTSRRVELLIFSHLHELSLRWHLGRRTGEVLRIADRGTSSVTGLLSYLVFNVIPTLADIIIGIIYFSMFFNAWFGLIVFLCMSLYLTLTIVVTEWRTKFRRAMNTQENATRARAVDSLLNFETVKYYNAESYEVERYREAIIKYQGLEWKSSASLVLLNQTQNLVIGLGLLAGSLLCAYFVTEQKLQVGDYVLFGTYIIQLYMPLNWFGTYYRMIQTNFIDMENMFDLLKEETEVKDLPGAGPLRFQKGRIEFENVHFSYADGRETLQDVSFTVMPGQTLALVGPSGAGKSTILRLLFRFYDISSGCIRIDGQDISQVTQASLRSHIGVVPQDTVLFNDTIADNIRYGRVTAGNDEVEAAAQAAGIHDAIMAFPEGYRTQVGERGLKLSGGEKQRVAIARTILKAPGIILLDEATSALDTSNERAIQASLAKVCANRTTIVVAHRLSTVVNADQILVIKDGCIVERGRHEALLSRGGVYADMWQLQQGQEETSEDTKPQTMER
Chain of Integrin beta-1 (Homo sapiens) + Integrin alpha-4 (Homo sapiens) (P05556 whole entry, looked up): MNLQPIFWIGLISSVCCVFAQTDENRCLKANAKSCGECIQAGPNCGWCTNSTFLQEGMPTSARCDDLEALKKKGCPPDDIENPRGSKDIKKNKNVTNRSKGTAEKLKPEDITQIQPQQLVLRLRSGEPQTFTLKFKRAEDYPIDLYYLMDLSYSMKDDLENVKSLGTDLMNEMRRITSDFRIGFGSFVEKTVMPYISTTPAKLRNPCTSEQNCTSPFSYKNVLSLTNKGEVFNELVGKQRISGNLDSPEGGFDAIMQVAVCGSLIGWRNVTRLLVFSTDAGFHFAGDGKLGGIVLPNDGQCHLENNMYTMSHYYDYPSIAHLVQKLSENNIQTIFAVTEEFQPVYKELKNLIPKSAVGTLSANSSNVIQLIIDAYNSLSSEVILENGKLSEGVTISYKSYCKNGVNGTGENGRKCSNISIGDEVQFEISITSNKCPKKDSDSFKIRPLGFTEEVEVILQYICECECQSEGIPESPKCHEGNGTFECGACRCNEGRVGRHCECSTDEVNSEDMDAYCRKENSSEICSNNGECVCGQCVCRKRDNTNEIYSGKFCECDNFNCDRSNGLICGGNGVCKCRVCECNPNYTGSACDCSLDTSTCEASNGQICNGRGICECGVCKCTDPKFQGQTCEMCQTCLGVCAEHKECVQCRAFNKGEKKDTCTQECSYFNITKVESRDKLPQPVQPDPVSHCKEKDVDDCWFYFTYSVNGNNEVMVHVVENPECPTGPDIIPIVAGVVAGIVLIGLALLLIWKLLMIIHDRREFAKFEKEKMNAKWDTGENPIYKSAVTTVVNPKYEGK
Chain of Integrin beta-1 (Homo sapiens) + Integrin alpha-4 (Homo sapiens) (P13612 whole entry, looked up): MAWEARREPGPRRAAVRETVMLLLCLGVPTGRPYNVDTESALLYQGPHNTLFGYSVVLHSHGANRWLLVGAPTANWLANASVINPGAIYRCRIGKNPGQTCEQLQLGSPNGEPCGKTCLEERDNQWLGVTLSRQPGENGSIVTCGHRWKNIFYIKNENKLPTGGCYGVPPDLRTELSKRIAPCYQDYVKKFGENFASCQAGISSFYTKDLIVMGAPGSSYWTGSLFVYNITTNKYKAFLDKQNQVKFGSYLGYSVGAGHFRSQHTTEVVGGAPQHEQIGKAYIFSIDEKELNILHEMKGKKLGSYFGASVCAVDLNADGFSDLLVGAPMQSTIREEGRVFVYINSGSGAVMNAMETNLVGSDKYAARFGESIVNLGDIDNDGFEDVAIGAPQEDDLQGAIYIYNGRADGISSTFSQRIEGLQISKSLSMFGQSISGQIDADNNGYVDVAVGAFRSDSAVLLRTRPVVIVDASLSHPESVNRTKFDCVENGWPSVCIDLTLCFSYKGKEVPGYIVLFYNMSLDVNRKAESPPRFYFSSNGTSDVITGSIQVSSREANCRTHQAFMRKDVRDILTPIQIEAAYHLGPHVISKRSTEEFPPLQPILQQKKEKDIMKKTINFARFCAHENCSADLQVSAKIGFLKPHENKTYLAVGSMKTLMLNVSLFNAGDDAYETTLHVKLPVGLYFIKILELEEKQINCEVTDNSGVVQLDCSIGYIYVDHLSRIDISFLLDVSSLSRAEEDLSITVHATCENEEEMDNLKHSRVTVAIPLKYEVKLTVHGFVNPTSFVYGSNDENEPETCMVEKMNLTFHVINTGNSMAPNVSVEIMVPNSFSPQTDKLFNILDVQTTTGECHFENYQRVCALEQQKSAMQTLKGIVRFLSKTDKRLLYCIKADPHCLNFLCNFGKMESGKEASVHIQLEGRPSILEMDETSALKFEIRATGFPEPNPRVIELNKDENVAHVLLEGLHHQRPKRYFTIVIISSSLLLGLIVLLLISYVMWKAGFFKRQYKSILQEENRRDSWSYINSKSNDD
Chain of Beta-2 adrenergic receptor (Homo sapiens) (P07550 whole entry, looked up): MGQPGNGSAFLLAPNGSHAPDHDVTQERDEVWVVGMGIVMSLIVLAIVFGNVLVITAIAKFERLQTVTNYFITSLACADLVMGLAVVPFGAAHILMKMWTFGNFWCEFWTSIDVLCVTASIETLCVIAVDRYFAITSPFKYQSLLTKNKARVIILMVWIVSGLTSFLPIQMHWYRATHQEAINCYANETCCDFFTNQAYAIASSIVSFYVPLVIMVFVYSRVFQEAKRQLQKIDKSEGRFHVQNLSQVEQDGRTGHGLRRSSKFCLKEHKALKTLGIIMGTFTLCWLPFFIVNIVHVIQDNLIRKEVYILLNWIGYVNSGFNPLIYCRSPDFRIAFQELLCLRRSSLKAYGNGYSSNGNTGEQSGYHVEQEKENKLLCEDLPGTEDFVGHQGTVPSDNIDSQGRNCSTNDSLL
Chain of Beta-adrenergic receptor kinase 1 (Homo sapiens) (P25098 whole entry, looked up): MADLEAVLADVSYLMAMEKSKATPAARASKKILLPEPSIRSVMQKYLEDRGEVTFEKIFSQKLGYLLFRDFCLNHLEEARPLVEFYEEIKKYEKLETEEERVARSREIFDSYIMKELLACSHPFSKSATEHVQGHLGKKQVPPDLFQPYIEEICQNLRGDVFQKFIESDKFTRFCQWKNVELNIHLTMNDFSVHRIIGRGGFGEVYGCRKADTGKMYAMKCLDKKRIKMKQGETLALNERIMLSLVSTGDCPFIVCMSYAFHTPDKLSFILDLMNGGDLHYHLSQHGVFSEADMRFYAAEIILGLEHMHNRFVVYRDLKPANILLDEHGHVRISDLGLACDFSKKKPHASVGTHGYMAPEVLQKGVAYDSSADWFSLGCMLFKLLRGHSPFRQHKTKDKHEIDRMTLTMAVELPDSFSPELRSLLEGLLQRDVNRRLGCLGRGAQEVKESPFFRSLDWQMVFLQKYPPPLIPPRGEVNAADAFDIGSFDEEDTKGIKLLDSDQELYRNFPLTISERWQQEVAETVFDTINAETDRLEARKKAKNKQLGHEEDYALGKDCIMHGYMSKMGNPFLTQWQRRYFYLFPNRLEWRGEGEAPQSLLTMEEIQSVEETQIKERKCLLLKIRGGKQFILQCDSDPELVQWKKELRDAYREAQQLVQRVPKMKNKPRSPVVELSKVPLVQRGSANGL
Chain of AP-2 complex subunit beta (Homo sapiens) (P63010 whole entry, looked up, the tested form may be a part, one chain of several): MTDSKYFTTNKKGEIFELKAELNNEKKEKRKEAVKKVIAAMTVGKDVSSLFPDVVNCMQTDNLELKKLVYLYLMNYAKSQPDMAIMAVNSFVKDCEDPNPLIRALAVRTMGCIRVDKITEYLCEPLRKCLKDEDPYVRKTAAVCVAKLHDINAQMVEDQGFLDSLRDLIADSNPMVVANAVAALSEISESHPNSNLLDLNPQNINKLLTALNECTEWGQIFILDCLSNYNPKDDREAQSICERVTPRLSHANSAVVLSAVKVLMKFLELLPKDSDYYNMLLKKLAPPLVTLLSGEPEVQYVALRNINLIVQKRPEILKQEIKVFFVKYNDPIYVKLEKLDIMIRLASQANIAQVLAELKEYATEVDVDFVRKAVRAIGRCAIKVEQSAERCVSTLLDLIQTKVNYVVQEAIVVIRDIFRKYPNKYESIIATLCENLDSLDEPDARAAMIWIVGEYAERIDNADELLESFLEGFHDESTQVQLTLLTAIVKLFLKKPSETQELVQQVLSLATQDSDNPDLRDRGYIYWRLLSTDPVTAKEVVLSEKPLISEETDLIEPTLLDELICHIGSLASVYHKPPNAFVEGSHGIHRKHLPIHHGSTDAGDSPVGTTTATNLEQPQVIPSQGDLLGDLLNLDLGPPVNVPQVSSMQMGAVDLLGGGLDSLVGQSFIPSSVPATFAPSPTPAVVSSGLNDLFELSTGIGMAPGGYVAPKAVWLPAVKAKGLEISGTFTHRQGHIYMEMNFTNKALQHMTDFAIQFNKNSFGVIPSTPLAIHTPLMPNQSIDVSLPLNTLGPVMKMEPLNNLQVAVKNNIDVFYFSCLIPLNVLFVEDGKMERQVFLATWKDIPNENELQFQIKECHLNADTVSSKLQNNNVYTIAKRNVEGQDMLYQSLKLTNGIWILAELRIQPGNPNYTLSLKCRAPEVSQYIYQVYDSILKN

O=c1c(-c2ccccc2)c(O)c2cccc3c2n1CCC3
inactive: percent of DMSO control GFP [1] 99.7% | GFP response vs DMSO [2] 104% | percent response of DMSO control [3] 95.7% | GFP response vs DMSO [4] 132% | GFP response, % of DMSO [5] 103% | vesicle binding response [6] 186% | inhibition [7] 1.44% | superoxide response (% of plate) [8] 108% | aptamer binding inhibition [9] -3% | response [10] -27.7% | inhibition [11] -7.94% | response [12] 0.3% | binding (% of control) [13] 101% | efflux inhibition (fraction of control) [14] -0.09 | inhibition [15] 1% | differentiation response [16] -12.9%
61.2%: double positive events [6]

COc1ccc(-c2cc(C(=O)N3CCOCC3)c3cc(C)ccc3n2)cc1
73.1%: double positive events [6]
inactive: percent of DMSO control GFP [1] 91.1% | GFP response vs DMSO [2] 102% | percent response of DMSO control [3] 101% | GFP response vs DMSO [4] 110% | GFP response, % of DMSO [5] 107% | vesicle binding response [6] 206% | inhibition [7] -8.78% | superoxide response (% of plate) [8] 92% | aptamer binding inhibition [9] 1% | response [10] -16.3% | inhibition [11] 9.71% | response [12] -6.37% | binding (% of control) [13] 104% | efflux inhibition (fraction of control) [14] -0.09 | inhibition [15] 7% | differentiation response [16] 9.79%

O=C(NCCc1c[nH]c2ccccc12)c1cccnc1
inactive: percent of DMSO control GFP [1] 101% | GFP response vs DMSO [2] 101% | percent response of DMSO control [3] 98.6% | GFP response vs DMSO [4] 113% | GFP response, % of DMSO [5] 103% | vesicle binding response [6] 188% | inhibition [7] 2.3% | superoxide response (% of plate) [8] 93.7% | aptamer binding inhibition [9] 3% | response [10] -0.09% | inhibition [11] 17.6% | response [12] -6.3% | binding (% of control) [13] 90.1% | efflux inhibition (fraction of control) [14] 0.3 | inhibition [15] 6% | differentiation response [16] 12%
61.5%: double positive events [6]

CC(=O)NC(CC(C)C)C(=O)NC(Cc1ccccc1)C(N)=O (stereo not drawn) (Ac-Leu-Phe-NH2; configuration not given here)
inactive: percent of DMSO control GFP [1] 101% | GFP response vs DMSO [2] 107% | percent response of DMSO control [3] 98.6% | GFP response vs DMSO [4] 111% | GFP response, % of DMSO [5] 103% | vesicle binding response [6] 128% | inhibition [7] 20.4% | superoxide response (% of plate) [8] 91.8% | aptamer binding inhibition [9] 2% | response [10] 4.73% | inhibition [11] -15.5% | response [12] -1.63% | binding (% of control) [13] 103% | efflux inhibition (fraction of control) [14] -0.13 | inhibition [15] 13% | differentiation response [16] -4.57%
60.5%: double positive events [6]

CC(=O)N[C@@H](CS)C(=O)O
64.2%: double positive events [6]
inactive: percent of DMSO control GFP [1] 101% | GFP response vs DMSO [2] 111% | percent response of DMSO control [3] 95.8% | GFP response vs DMSO [4] 131% | GFP response, % of DMSO [5] 101% | vesicle binding response [6] 159% | inhibition [7] -3.16% | superoxide response (% of plate) [8] 89.1% | aptamer binding inhibition [9] 5% | response [10] 7.69% | inhibition [11] -18.7% | response [12] 0.13% | binding (% of control) [13] 104% | efflux inhibition (fraction of control) [14] -0.03 | inhibition [15] 19% | differentiation response [16] 7.2%

O=C(/C=C/c1ccccc1)NCC1(c2ccccc2)CCOCC1
inactive: percent of DMSO control GFP [1] 101% | GFP response vs DMSO [2] 104% | percent response of DMSO control [3] 101% | GFP response vs DMSO [4] 117% | GFP response, % of DMSO [5] 103% | vesicle binding response [6] 255% | inhibition [7] -18.2% | superoxide response (% of plate) [8] 99.2% | aptamer binding inhibition [9] -1% | response [10] -8.35% | response [12] -9.57% | binding (% of control) [13] 97% | efflux inhibition (fraction of control) [14] -0.21 | inhibition [15] 3% | differentiation response [16] -15.2%
64.3%: double positive events [6]
active: inhibition [11] 63.9%

COc1cc(CNCCc2c[nH]c3ccccc23)cc(Cl)c1OCC(N)=O
66.2%: double positive events [6]
inactive: percent of DMSO control GFP [1] 107% | GFP response vs DMSO [2] 97.4% | percent response of DMSO control [3] 102% | GFP response vs DMSO [4] 94% | GFP response, % of DMSO [5] 97.2% | vesicle binding response [6] 340% | inhibition [7] -7.25% | superoxide response (% of plate) [8] 102% | aptamer binding inhibition [9] -6% | response [10] 14.8% | inhibition [11] -2.94% | response [12] 1.24% | binding (% of control) [13] 99.9% | efflux inhibition (fraction of control) [14] 0.3 | inhibition [15] 0% | differentiation response [16] -10.4%

CCOCC(=O)Nc1nc2ccccc2s1
inactive: percent of DMSO control GFP [1] 92.4% | GFP response vs DMSO [2] 125% | percent response of DMSO control [3] 101% | GFP response vs DMSO [4] 80.9% | GFP response, % of DMSO [5] 94.2% | vesicle binding response [6] 149% | inhibition [7] 2.58% | superoxide response (% of plate) [8] 95.4% | aptamer binding inhibition [9] 6% | response [10] -8.15% | inhibition [11] -1.47% | response [12] 3.42% | binding (% of control) [13] 105% | efflux inhibition (fraction of control) [14] 0.23 | inhibition [15] 12% | differentiation response [16] -0.82%
65.7%: double positive events [6]

CC(=O)Oc1ccc2c(=O)c(Oc3ccccc3[N+](=O)[O-])coc2c1
inactive: percent of DMSO control GFP [1] 99.8% | GFP response vs DMSO [2] 131% | percent response of DMSO control [3] 111% | GFP response vs DMSO [4] 78.7% | GFP response, % of DMSO [5] 95.6% | vesicle binding response [6] 188% | inhibition [7] -0.33% | superoxide response (% of plate) [8] 121% | aptamer binding inhibition [9] 3% | response [10] -4.04% | inhibition [11] -1.47% | response [12] 0.8% | binding (% of control) [13] 101% | efflux inhibition (fraction of control) [14] -0.06 | inhibition [15] -4% | differentiation response [16] 0%
60.6%: double positive events [6]
